# Active and inactive are the calls of the source. How the calls were made is not given here.
# Target: Pantothenate synthetase (Mycobacterium tuberculosis (strain ATCC 25618 / H37Rv)) (UniProt P9WIL5)
# Assay: Coupled enzyme confirmation of inhibitors against recombinant Mtb PanC (AID 375);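 further: 0% = full reaction with vehicle and 100% = no enzyme background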
# Conditions: coupled enzyme assay; at 10 µM, active compounds read high
# Sequence of Pantothenate synthetase (Mycobacterium tuberculosis (strain ATCC 25618 / H37Rv)) (P9WIL5 whole entry, looked up): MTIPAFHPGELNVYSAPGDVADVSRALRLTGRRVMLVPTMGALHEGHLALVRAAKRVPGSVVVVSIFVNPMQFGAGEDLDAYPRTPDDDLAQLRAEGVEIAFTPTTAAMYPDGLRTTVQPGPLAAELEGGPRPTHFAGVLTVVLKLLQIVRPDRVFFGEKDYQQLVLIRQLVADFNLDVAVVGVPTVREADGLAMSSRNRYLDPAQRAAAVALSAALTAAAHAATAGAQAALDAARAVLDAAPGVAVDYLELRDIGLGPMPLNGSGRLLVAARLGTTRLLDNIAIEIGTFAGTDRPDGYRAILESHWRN
row,SMILES,inhibition
1,COc1cc(Br)cc(/C=N/c2ncn[nH]2)c1O,5% (inactive)
2,CC(C)CCSc1nc2c(c(=O)[nH]c(=O)n2C)n1CCCc1ccccc1,0% (inactive)
3,CCCN1CCN(C(=O)Cn2c(=O)oc3cc(S(=O)(=O)NCc4ccccc4)ccc32)CC1,3% (inactive)
4,COC(=O)c1cc(O)c(OCc2ccccc2)c(O)c1,0% (inactive)
5,CCOC(=O)c1c(NC(=O)CSc2nnc(-c3cccnc3)o2)sc(C)c1C,4% (inactive)
6,COCC(=O)N(c1ccc(C(C)C)cc1)C1C=CS(=O)(=O)C1 (centres undefined),0% (inactive)
7,O=C(O)c1ccc(CSc2ncn[nH]2)cc1,1% (inactive)
8,COC(=O)c1cc(-c2ccccc2)sc1NC(=O)c1cc(C)on1,0% (inactive)
9,CSc1nnc(-c2ccc(NC(=O)CCc3ccccc3)cc2)n1C,0% (inactive)
10,Cc1ccc(C(=O)Nc2nc3c(s2)CCCC3)o1,2% (inactive)
11,CC(=O)OCC(=O)[C@H]1CC[C@H]2[C@@H]3CCC4=CC(=O)CC[C@]4(C)[C@H]3CC[C@]12C,1% (inactive)
12,Cc1c(NC(=O)c2coc(=O)c(Br)c2)c(=O)n(-c2ccccc2)n1C,7% (inactive)
13,COc1cccc(NC(=O)Cc2nnc(SCC(=O)c3ccccc3)n2C)c1,0% (inactive)
14,CCOC(=O)c1cccc(NC(=O)Cn2cnc3c2c(=O)n(C)c(=O)n3C)c1,4% (inactive)
15,Cc1cc(C(=O)Nc2nc3c(s2)CCCC3)cs1,0% (inactive)
16,Cc1ccc(C(O)c2nc3ccccc3n2C(C)C)cc1 (centres undefined),0% (inactive)
17,COC(=O)Cn1c(=NC(=O)CSCC(=O)Nc2cc(C)on2)sc2ccccc21,0% (inactive)
18,O=C(Cn1c(=O)n(CC2CCCO2)c(=O)c2ccccc21)c1ccccc1 (centres undefined),0% (inactive)
19,O=C(Cc1c(F)cccc1Cl)Nc1ccncc1,6% (inactive)
20,CC1CCCN(C(=O)CN2CCN(C(=O)c3ccco3)CC2)C1 (centres undefined),0% (inactive)
21,C/C(=N\O)C(C)/[N+]([O-])=C/c1nc(C)c(C)n1O (centres undefined),0% (inactive)
22,CCn1cc(C(=O)NCCC2=CCCCC2)c(=O)c2cc(S(=O)(=O)N(C)C)ccc21,0% (inactive)
23,CC1Cc2ccccc2N1C(=O)CSc1nc2ccccc2n1CC(=O)N1CCOCC1 (centres undefined),0% (inactive)
24,CCn1c(SCC(=O)c2ccc(Cl)cc2)nnc1-c1ccoc1C,0% (inactive)

# — PubChem BioAssay
